# Measured values taken from the supplement of paper PMC12282887.
# ± gives the standard deviation of the averaged measurements.
# Columns and labels:
# Test in all cases: promoter activity interaction Z-score (Lux/OD deviation from empty-vector control); higher = stronger promoter induction by the compound
# [1] = test system: E. coli BW25113 acrABp lux reporter
# How it was run: (§1)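 At 37°C, E. coli BW25113 reporter cultures in 40 µl LB Lennox in 384-well plates were read for OD600 and luminescence every 30 min for 12 h. Windows were 0–8 h for wild type and 1–9 h for deletion strains, and wells under 10% of the median growth value were removed. The score is the Z-transformed residual of growth-normalised luminescence against a control fit.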
# [2] = test system: E. coli BW25113 marRABp lux reporter
# How it was run: as §1
# [3] = test system: E. coli BW25113 micFp lux reporter
# How it was run: as §1
# [4] = test system: E. coli BW25113 ompFp lux reporter
# How it was run: as §1
# [5] = 0.0012 µg/ml, genetic background: wild type
# [6] = 0.0012 µg/ml, genetic background: ΔmarA
# [7] = 0.0012 µg/ml, genetic background: Δrob
# [8] = 0.0012 µg/ml, genetic background: ΔsoxS
# [9] = 0.0025 µg/ml, genetic background: wild type
# [10] = 0.0025 µg/ml, genetic background: ΔmarA
# [11] = 0.0025 µg/ml, genetic background: Δrob
# [12] = 0.0025 µg/ml, genetic background: ΔsoxS
# [13] = 0.005 µg/ml, genetic background: wild type
# [14] = 0.005 µg/ml, genetic background: ΔmarA
# [15] = 0.005 µg/ml, genetic background: Δrob
# [16] = 0.005 µg/ml, genetic background: ΔsoxS
# [17] = 0.0099 µg/ml, genetic background: wild type
# [18] = 0.0099 µg/ml, genetic background: ΔsoxS
structure (smiles),measurement,setting,value
O=C(O)c1cn(C2CC2)c2cc(N3CCNCC3)c(F)cc2c1=O [Ciprofloxacin],promoter activity interaction Z-score,[1]; [5],-0.0508 ± 0.0034
same,promoter activity interaction Z-score,[1]; [6],0.353 ± 0.13
same,promoter activity interaction Z-score,[1]; [7],0.173 ± 0.043
same,promoter activity interaction Z-score,[1]; [8],0.42 ± 0.15
same,promoter activity interaction Z-score,[1]; [9],0.086 ± 0.043
same,promoter activity interaction Z-score,[1]; [10],0.398 ± 0.6
same,promoter activity interaction Z-score,[1]; [11],0.0723 ± 0.032
same,promoter activity interaction Z-score,[1]; [12],0.345 ± 0.36
same,promoter activity interaction Z-score,[1]; [13],-0.0602 ± 0.085
same,promoter activity interaction Z-score,[1]; [14],0.14 ± 0.38
same,promoter activity interaction Z-score,[1]; [15],-0.262 ± 0.024
same,promoter activity interaction Z-score,[1]; [16],0.245 ± 0.15
same,promoter activity interaction Z-score,[1]; [17],3.2 ± 0.99
same,promoter activity interaction Z-score,[2]; [5],-0.376 ± 0.019
same,promoter activity interaction Z-score,[2]; [6],-0.0878 ± 0.24
same,promoter activity interaction Z-score,[2]; [7],-0.0711 ± 0.075
same,promoter activity interaction Z-score,[2]; [8],0.251 ± 0.081
same,promoter activity interaction Z-score,[2]; [9],-0.228 ± 0.28
same,promoter activity interaction Z-score,[2]; [10],-0.253 ± 0.031
same,promoter activity interaction Z-score,[2]; [11],-0.0459 ± 0.41
same,promoter activity interaction Z-score,[2]; [12],0.188 ± 0.098
same,promoter activity interaction Z-score,[2]; [13],-0.472 ± 0.005
same,promoter activity interaction Z-score,[2]; [14],-0.302 ± 0.12
same,promoter activity interaction Z-score,[2]; [15],-0.138 ± 0.072
same,promoter activity interaction Z-score,[2]; [16],0.0987 ± 0.0052
same,promoter activity interaction Z-score,[2]; [17],2.5 ± 0.32
same,promoter activity interaction Z-score,[2]; [18],4.16
same,promoter activity interaction Z-score,[3]; [5],-0.234 ± 0.19
same,promoter activity interaction Z-score,[3]; [6],0.0327 ± 0.0091
same,promoter activity interaction Z-score,[3]; [7],-0.0152 ± 0.072
same,promoter activity interaction Z-score,[3]; [8],0.0125 ± 0.049
same,promoter activity interaction Z-score,[3]; [9],-0.177 ± 0.22
same,promoter activity interaction Z-score,[3]; [10],0.0702 ± 0.0035
same,promoter activity interaction Z-score,[3]; [11],0.0396 ± 0.11
same,promoter activity interaction Z-score,[3]; [12],0.236 ± 0.43
same,promoter activity interaction Z-score,[3]; [13],0.0988 ± 0.0042
same,promoter activity interaction Z-score,[3]; [14],0.222 ± 0.086
same,promoter activity interaction Z-score,[3]; [15],0.149 ± 0.08
same,promoter activity interaction Z-score,[3]; [16],0.0364 ± 0.036
same,promoter activity interaction Z-score,[3]; [17],-0.518 ± 0.27
same,promoter activity interaction Z-score,"[3]; 0.0099 µg/ml, genetic background: ΔmarA",-0.126 ± 0.0091
same,promoter activity interaction Z-score,"[3]; 0.0099 µg/ml, genetic background: Δrob",-0.163
same,promoter activity interaction Z-score,[3]; [18],-0.0606 ± 0.43
same,promoter activity interaction Z-score,[4]; [5],-0.438 ± 0.12
same,promoter activity interaction Z-score,[4]; [6],-0.0468 ± 0.33
same,promoter activity interaction Z-score,[4]; [7],-0.155 ± 0.71
same,promoter activity interaction Z-score,[4]; [8],0.116 ± 0.044
same,promoter activity interaction Z-score,[4]; [9],-0.471 ± 0.096
same,promoter activity interaction Z-score,[4]; [10],-0.00111 ± 0.52
same,promoter activity interaction Z-score,[4]; [11],-0.691 ± 0.58
same,promoter activity interaction Z-score,[4]; [12],0.136 ± 0.14
